In PubChem BioAssay AID463173 (ICCB-Longwood Screening Facility, Harvard Medical School, 2010):
Among all 52,000 compounds or so, about 4,300 (8.3%) were called active. The full list was thinned out, with actives kept by preference. Values without a mark were called inactive. No stated cut-off is given here; in the data, active means survival mostly below about 52% (no sharp cut-off); inactive means mostly above about 56%.

Tested on: DeltatarO mutant
Test: growth inhibition of S. aureus wild type versus tarO mutant, primary screen, teichoic acid synthesis inhibitors, RN4220, OD600 (AID 463173)
Conditions: OD600, 18 h, stronger effect = lower value, screened at 18.75 µg/mL (by protocol)

Row | SMILES | survival
1 | O=C(Cn1c(-c2cccs2)cc2cc(F)ccc21)NCCCN1CCN(c2ccccc2F)CC1 | 67%
2 | COc1ccc(-c2cc(C)no2)cc1S(=O)(=O)N1CCOc2ccc(Cl)cc21 | 92%
3 | CCCCCS(=O)(=O)c1oc(-c2cccs2)nc1S(=O)(=O)c1ccc(C)cc1 | 3% (active)
4 | O=C(Cn1nc(Cc2ccncc2)c2ccccc2c1=O)Nc1cccc(C(F)(F)F)c1 | 71%
5 | Cc1ccc(NC(=O)C(C)Sc2n[nH]c(-c3ccccc3O)n2)cc1 (stereo not drawn) | 23% (active)
6 | Cc1c(NC(=O)c2cccc3c(Cl)cccc23)cccc1-c1nc2ccccc2o1 | 63%
7 | Cc1ccc(Cl)cc1-n1c(=O)cc(N2CCN(c3ccccc3)CC2)[nH]c1=O | 92%
8 | COc1cccc(-c2cn3c(n2)sc2cc(C(=O)NCc4cccs4)ccc23)c1 | 57%
9 | O=C(Nc1ccccn1)C(=NO)C(=O)Nc1ccccn1 | 98%
10 | Cc1ccc(-n2nnc(-c3nsc(NC(=O)c4cccc(Cl)c4)n3)c2C)cc1C | 76%
11 | O=C(NCc1ccccc1Cl)c1cnc2sc(N3CCOCC3)nn2c1=O | 71%
12 | Cc1cc(C)c(S(=O)(=O)n2cnc(C)c2)c(C)c1 | 95%
13 | CCCN(Cc1cccs1)C(=O)Nc1ccc(F)c(Cl)c1 | 58%
14 | O=C(NCc1ccco1)c1ccc2c(c1)N(Cc1ccccc1F)C(=O)c1ccccc1S2=O (stereo not drawn) | 90%
15 | CC(=O)N1c2ccccc2C(=O)C1N1CCN(c2cccc(C)c2C)CC1 (stereo not drawn) | 80%
16 | Cc1ccc(N(CC(=O)Nc2ccc(C)c(F)c2)S(=O)(=O)c2c(C)n[nH]c2C)cc1 | 66%
17 | Cn1c(CNc2ccc(Cl)cc2)nnc1SCc1ccc(Cl)cc1 | 68%
18 | CCOC(=O)c1c(C)oc2ccc(N(C(=O)c3ccncc3)S(=O)(=O)c3ccc(F)cc3C)cc12 | 79%
19 | CCN(c1ccccc1)C(CNS(=O)(=O)c1ccccc1)c1ccccc1 (stereo not drawn) | 71%
20 | Cn1c(-c2cccc(Br)c2)cnc1NCc1cccc(F)c1 | 28% (active)
21 | CCOC(=O)c1c(S(=O)(=O)NCC(=O)Nc2cccc(CC)c2)c(C)n(C)c1C | 84%
22 | CN(Cc1ccco1)S(=O)(=O)c1nnc(NC(=O)c2cccc(Cl)c2)s1 | 5% (active)
23 | O=C(Nc1ccccc1)c1cc2sccc2n1Cc1ccccc1 | 87%
24 | O=C(CN1C(=O)c2cccc3cccc1c23)Nc1ccccc1Br | 63%

Row | SMILES | survival
25 | Cc1cc2ccccc2n1-c1ccc(C(=O)N2CCC(C(=O)NCc3ccc(F)cc3)CC2)s1 | 6% (active)
26 | O=C(NCC(c1cccnc1)N1CCc2ccccc21)c1ccc(Cl)cc1 (stereo not drawn) | 52%
27 | CCOC(=O)c1c(Nc2ccc(OC)cc2)nnc(-c2ccccc2)c1-c1ccccc1 | 7% (active)
28 | Cc1ccc(-c2nc3ccccc3o2)cc1NC(=O)c1cccc2c(Cl)cccc12 | 47% (active)
29 | CCOC(=O)CC(NC(=O)Cn1nnc(-c2ccc(C(F)(F)F)cc2)n1)c1ccccc1Cl (stereo not drawn) | 73%
30 | CCSc1ncc(Cl)c(C(=O)Nc2nc3ccc(OC)cc3s2)n1 | 83%
31 | Cc1ccc(NC(=O)Cn2nnc(C(=O)NCCc3ccccc3)c2N)cc1 | 87%
32 | O=C(CSc1nnc(Cc2ccccc2)n1Cc1ccccc1)NCc1ccco1 | 63%
33 | CCc1ccc(-c2nc(CSCC(=O)NCc3ccccc3OC)c(C)o2)cc1 | 62%
34 | CCCCNC(=O)CSC1=Nc2ccccc2C2=NC(CCC(=O)NCc3ccccc3OC)C(=O)N12 (stereo not drawn) | 0% (active)
35 | Cn1c2c(c(=O)n(C)c1=O)C(c1ccccc1[N+](=O)[O-])CC(=O)N2 (stereo not drawn) | 93%
36 | COc1ccc(Cl)cc1NC(=O)Cn1cnc2sc(C)c(S(=O)(=O)N3CCN(c4ccccc4OC)CC3)c2c1=O | 79%
37 | Cn1c(=O)[nH]c(=O)c2c1nc(N1CCOCC1)n2Cc1ccccc1 | 167%
38 | Cc1ccc(CNC(=O)c2ccccc2NC(=O)c2nsc3ccccc23)cc1 | 60%
39 | CCCCN(CC)CCNC(=O)c1c(C)oc2ncnc(N3CCOCC3)c12 | 87%
40 | Cc1ccc(CNC(=O)CSc2n[nH]c(-c3ccc(F)cc3)n2)cc1 | 122%
41 | CCc1nn(CC(=O)Nc2ccc(N(CC)CC)cc2C)c(=O)c2cc3sccc3n12 | 77%
42 | CCOc1ccc(NC(=O)Cn2ccn3nc(-c4ccc(OC)c(OC)c4)cc3c2=O)cc1 | 102%
43 | CCc1cccc(C)c1NC(=O)CCCn1nc(C)c2sc3ccccc3c2c1=O | 86%
44 | COC(=O)c1ccccc1NC(=O)c1ccc2c(c1)CCN2S(C)(=O)=O | 94%
45 | Clc1ccc(CSc2nncn3c2cc2occc23)cc1 | 47%
46 | Fc1ccc(NCc2nc3ccccc3n2CCOc2ccccc2Cl)cc1 | 91%
47 | Cc1ccc(Cl)cc1NC(=O)/C(C#N)=C/c1c(C)n(Cc2ccccc2)c2ccccc12 | 95%
48 | COc1ccc(C)cc1NC(=O)CCc1c(C)nn(-c2ccc(N3CCCCC3)nn2)c1C | 78%

Row | SMILES | survival
49 | Cc1ccc(NC(=O)c2c(NC(=O)Cc3ccccc3)sc3c2CCCC3)cc1 | 28% (active)
50 | Cc1cccc(NC(=O)C2CCCN(S(=O)(=O)c3ccc4c(c3)CCCC(=O)N4)C2)c1 (stereo not drawn) | 95%
51 | CCOc1ccc(CNC(=O)CCn2c(=O)c3cccn3c3ccc(F)cc32)cc1 | 45% (active)
52 | CC1CCN(C(=O)c2cc(-c3ccc(Br)cc3)on2)CC1 | 51%
53 | Cc1ccccc1C(=O)Nc1cccc(C(=O)OCc2cc(=O)n3c4c(sc3n2)CCCC4)c1 | 46% (active)
54 | CCOc1cccc(C2c3[nH]c4ccccc4c3CCN2C(=O)CCC2CCCC2)c1 (stereo not drawn) | 78%
55 | Cc1ccc(-c2nnc(Nc3cccc(O)c3)c3ccccc23)cc1S(=O)(=O)N1CCN(C)CC1 | 97%
56 | COc1ccccc1OC(C)C(=O)Nc1c(C(=O)c2ccc(Cl)cc2)oc2ccccc12 (stereo not drawn) | 81%
57 | CCCCn1c(=O)c2oc3ccccc3c2n(CC(=O)Nc2cc(C)ccc2C)c1=O | 44% (active)
58 | CCCC(=O)N(c1ccc2oc3c(c2c1)CCCC3)S(=O)(=O)c1cc(C)ccc1C | 35% (active)
59 | Cc1ccc(-c2nn(CC(=O)NC3CCCC3)c3c2cnc2ccc(F)cc23)cc1C | 93%
60 | COC(=O)c1ccccc1NC(=O)CN1C(=O)COc2ccccc21 | 69%
61 | CCOc1ccc(S(=O)(=O)NCCc2sc3nc(-c4ccc(C)cc4)nn3c2C)cc1 | 109%
62 | CCOc1ccc(CCNC(=O)c2ccc3c(c2)nc2n3CCOC2)cc1OCC | 79%
63 | CCOc1ccc(CNC(=O)c2ccc3c(c2)nc2n3CCOC2)cc1 | 90%
64 | COc1ccc(S(=O)(=O)NCC(c2ccco2)N2CCN(c3ccc(F)cc3)CC2)cc1 (stereo not drawn) | 84%
65 | Cc1ccc(OCCCSc2nc(-c3ccc(C(C)(C)C)cc3)nc3cc(=O)[nH]n23)cc1C | 58%
66 | CCc1ccccc1NC(=O)CSc1nc2ccccc2nc1Cc1cccc(OC)c1 | 86%
67 | CCOc1ccc(NC(=O)CCc2c(C)nc3nc(-c4cc(OC)cc(OC)c4)nn3c2C)cc1 | 78%
68 | CC(=O)N1CCCc2cc(S(=O)(=O)N3CCCC(C(=O)Nc4cc(Cl)ccc4C)C3)ccc21 (stereo not drawn) | 124%
69 | COc1ccc(CCC(=O)NC2CC(=O)N(c3ccccc3)C2)cc1 (stereo not drawn) | 126%
70 | O=C(CCc1ccccc1)NN1C(=O)c2ccccc2C1=O | 61%
71 | CCC(C(=O)Nc1cc(OC)cc(OC)c1)n1nc(-c2ccc(C)c(C)c2)ccc1=O (stereo not drawn) | 75%
72 | CC(=O)c1ccc(NC(=O)Cn2ncc3c(C)n(Cc4ccc(F)cc4)c(C)c3c2=O)cc1 | 60% (active)

Row | SMILES | survival
73 | Cc1ccc2c(=O)cc(C(=O)Nc3ccc(S(=O)(=O)N(C)c4ccccc4)cc3)oc2c1C | 50% (active)
74 | CCC(Oc1ccccc1F)C(=O)N1CCC(c2nc3ccccc3s2)CC1 (stereo not drawn) | 2% (active)
75 | CCOc1ccc(C(=O)c2cn(Cc3ccccc3)c3c(F)cc(F)cc3c2=O)cc1 | 78%
76 | COc1ccc(NC(=O)CSc2ccc3nc(-c4ccccc4)cn3n2)cc1OC | 113%
77 | CCC(C(=O)N1CCN(c2cc(C)ccc2C)CC1)n1nc(C)n2c(cc3occc32)c1=O (stereo not drawn) | 43% (active)
78 | CC(C)c1ccc(NC(=O)CCn2c(=O)c3cccn3c3ccccc32)cc1 | 57%
79 | COc1cc(Nc2nc(SCc3cccc(Cl)c3)nc3ccccc23)cc(OC)c1 | 37% (active)
80 | COc1ccc(-c2cn3nc(N4CCCC(C(=O)Nc5cccc(Cl)c5C)C4)sc3n2)cc1 (stereo not drawn) | 82%
81 | COc1ccc(-c2cc(C(=O)Nc3ccc4c(c3)OCO4)no2)cc1OC | 65%
82 | CCOc1ccc(N2CC(c3nc4ccccc4n3CCCOc3ccccc3)CC2=O)cc1 (stereo not drawn) | 51%
83 | Cc1cc(OC(=O)c2cc(-c3ccc4c(c3)OCCO4)on2)ccc1Cl | -1% (active)
84 | CCOc1ccc(NCc2cccn2-c2nnc(N3CCC(C(=O)NCc4cccc(OC)c4)CC3)s2)cc1 | 80%
85 | O=C(CSc1nc(-c2ccccc2)nc2c1CCCC2)c1ccc(Cl)cc1 | 76%
86 | COC(=O)c1cc(-c2cocc2C=C(C#N)C#N)ccc1Cl | 84%
87 | CCOC(=O)c1cnc(NCc2ccc(OC)cc2OC)c2ccccc12 | 86%
88 | COc1ccccc1NC(=O)CSc1nnc(-c2nonc2NC(C)=O)n1-c1ccccc1 | 63%
89 | Cc1ccc(CNC(=O)c2ccc3c(c2)N(Cc2ccccc2Cl)C(=O)CS3)cc1 | 50%
90 | O=c1[nH]nc(-c2ccccc2)c2cc3c(=O)[nH]nc(-c4ccccc4)c3cc12 | 100%
91 | CC(=O)Nc1ccc(S(=O)(=O)NCc2ccc(C(=O)NCc3ccc(Cl)cc3)cc2)cc1 | 68%
92 | COc1ccc2c(c1)-c1nc(NC(=O)c3cc(Cl)ccc3OC)sc1CC2 | 69%
93 | O=c1[nH]c2ccc(NCc3ccc(-c4ccccc4)o3)cc2[nH]1 | 86%
